Reference: PubChem BioAssay AID1053117 (Broad Institute, 2014)
Measured potencies and affinities stand elsewhere. The source made the active and inactive calls.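 Rule for the calls: active = compounds lowering cell ATP signal with a fitted half-effect dose at most twice the top valid dose; inconclusive = flat curve with 30 to 70% signal loss, or bad fit; inactive = wrong direction, flat within 30%, or weaker than limit.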

assay: viability loss in HEK293 kidney cells – cell-based, cherry-picks, set 5, cytotoxicity control, dose response (AID 1053117); conditions: HEK293T viability, CellTiter-Glo ATP luminescence, 72 h; series mostly up to 26 µM;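 note: more negative means greater loss of ATP signal and more cytotoxicity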

SMILES	outcome
O=C(C[C@@H]1C[C@@H]2c3cc(NC(=O)c4ccc5c(c4)OCO5)ccc3O[C@@H]2[C@@H](CO)O1)NCc1ccc(Oc2ccccc2)cc1	inactive
O=S(=O)(c1ccccc1F)N1CC[C@@H]2[C@H](CO)Nc3ccc(-c4cccc(F)c4)cc3[C@@H]21	inactive
C[C@H](CO)N1C[C@H](C)[C@H](CN(C)Cc2ccccc2)Oc2ncc(-c3ccccc3)cc2C1=O	inactive
CC(C)C(=O)Nc1ccc2c(c1)C(=O)N(C)[C@@H]1CC[C@H](CC(=O)O)O[C@@H]1CO2	inactive
C[C@H]1CN([C@@H](C)CO)C(=O)c2cc(NC(=O)CCCN(C)C)ccc2O[C@H]1CN(C)Cc1ccc(-c2ccccc2)cc1	inactive
COCC(=O)Nc1ccc2c(c1)C(=O)N(C)[C@@H]1CC[C@H](CC(=O)NCc3ccccc3Cl)O[C@@H]1CO2	inactive
C[C@@H]1CN([C@H](C)CO)C(=O)c2cc(NC(=O)CCCN(C)C)ccc2O[C@@H]1CN(C)Cc1ccc(-c2ccccc2)cc1	inactive
O=C(c1cccnc1)N1C[C@@H]2[C@H](c3ccccc31)[C@@H](CO)N2CC1CCCC1	inactive
CCOC(=O)C1=C(C)Nc2nc3ccccc3n2C1c1ccncc1 (configuration not stated)	inactive
Cc1ccc(CS(=O)Cc2ccc(C(=O)NC3CCCC(C)C3C)o2)cc1 (configuration not stated)	inactive
C[C@@H]1CN([C@@H](C)CO)C(=O)c2cccc(NC(=O)Nc3ccc(C(F)(F)F)cc3)c2O[C@H]1CN(C)C(=O)Nc1cccc2ccccc12	inactive
O=C(NCCS(=O)(=O)N1CCN(c2ccc(F)cc2)CC1)c1ccc(Br)o1	inactive
